From PubChem BioAssay (Tox21) come the findings set out here.

The target in assay [1] is Androgen receptor (Homo sapiens) (UniProt P10275). Kind of assay: qHTS assay to identify small molecule antagonists of the androgen receptor (AR) signaling pathway using the MDA cell line in the presence of 0.5 nM R1881 (AID 1259243). Also: nearly all actives have a fitted effect of over 50% in size. Also: potency is read from the fitted curve at half-maximal effect. In outline:
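MDA-kb2, MMTV-luc (AR/GR elements); 3,000 cells/well; cpd + 0.5 nM R1881 final; 16 hr 37C, 0% CO2; ONE-Glo 30 min RT; luminescence.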

Assay [2] has as its target Estrogen receptor (Homo sapiens) (UniProt P03372). The assay can be described thus: qHTS assay to identify small molecule antagonists of the estrogen receptor alpha (ER-alpha) signaling pathway using the BG1 cell line in the presence of 0.1 nM 17-beta-estradiol (AID 1259244). Also: nearly all actives have a fitted effect of over 50% in size. Also: potency is read from the fitted curve at half-maximal effect. In outline: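 Luminescence after ONE-Glo (30 min, room temperature) measured ERE-luciferase activity in VM7Luc4E2 cells treated 22 h with compound and 0.1 nM final 17beta-estradiol as stimulator.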
A general note: Quantitative high-throughput screening tests each substance at several concentrations.

Assay [3] is described as follows: qHTS assay to identify small molecule HDAC inhibitors (AID 1259364).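 Also: wild-type HCT-116 cells with endogenous class I/II HDAC activity; top concentration of the series differs between compounds; nearly all actives have a fitted effect of over 45% in size.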 In outline:
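HCT-116 (wild type), 1,500 cells/well, overnight; compound 2 hr 37C 5% CO2; HDAC-Glo I/II reagent 30 min RT; luminescence readout.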

A short description of assay [4]: qHTS assay to identify small molecule HDAC inhibitors - cell viability counter screen (AID 1259365). Also: series mostly up to about 92 µM; nearly all actives have a fitted effect of over 50% in size. In outline:
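After overnight seeding at 1,500 cells per well, wild-type HCT-116 cultures took up compounds in DMSO for 2hr at 37 C. Viable cell content came from luminescence with CellTiter-Glo.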

The nature of assay [5]: qHTS assay to identify small molecule agonists of the sonic hedgehog signaling (Shh) pathway - cell viability counter screen (AID 1259366). Also: nearly all actives have a fitted effect of over 50% in size. Also: potency is read from the fitted curve at half-maximal effect. In outline:
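Same-well cytotoxicity read. Gli1-Luc reporter 3T3 cells; compounds 24hr, 37C/5% CO2; CellTiter-Fluor fluorescence.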

Assay [6] can be described thus: qHTS assay to identify small molecule antagonists of the sonic hedgehog signaling (Shh) pathway - cell viability counter screen (AID 1259367). Also: nearly all actives have a fitted effect of over 55% in size. Also: potency is read from the fitted curve at half-maximal effect. In outline:
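Conditioned medium drove Shh signaling in 3T3 Gli1-Luc cells exposed to compounds at 37C and 5% CO2. Viability was determined from CellTiter-Fluor fluorescence, with reagent incubated 1 hr after 23 hr of treatment.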

Assay [7] is described as follows: qHTS assay to identify small molecule agonists of the sonic hedgehog signaling (Shh) pathway (AID 1259368; calls by dose curve;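 also: NIH/3T3-derived 3T3Gli1-Luc cells carrying a stable Gli1-driven firefly luciferase reporter; series mostly up to about 92 µM; nearly all actives have a fitted effect of over 15% in size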). In outline: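 Read-out: firefly luciferase luminescence from a Gli1 response element reporter stably integrated in NIH/3T3-derived 3T3Gli1-Luc cells, measured 30 min at room temperature after reagent addition. Compound exposure lasted 24 hr at 37 C, 5% CO2.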

A short description of assay [8]: qHTS assay to identify small molecule antagonists of the sonic hedgehog signaling (Shh) pathway (AID 1259369; calls by dose curve; also: nearly all actives have a fitted effect of over 45% in size; also: potency is read from the fitted curve at half-maximal effect). In outline: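 Luminescence readout: firefly Luc under Gli1 response element in 3T3Gli1-Luc cells (NIH/3T3 clone). Antagonist mode, stimulation by conditioned medium; compound exposure 24hr at 37 C, 5% CO2.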
Assay [9] can be described thus: qHTS assay to identify small molecule phospholipidosis (PLD) inducers (AID 1259344; active = well fitted curve in the direction sought with a large enough effect; an effect the other way counts as inactive or inconclusive). In outline:
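After 4 h attachment on collagen I, HepG2 cells were dosed with compound alongside LipidTOX Red, kept 24 h at 37 C, fixed, and imaged for lamellar phospholipid pits.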

Assay [10] deals with Estrogen receptor beta (Homo sapiens) (UniProt Q92731). Kind of assay: qHTS assay to identify small molecule agonists of the estrogen receptor beta (ER-beta) signaling pathway (AID 1259377; active = well fitted activation curve with a large enough effect in the signal ratio in the repeat runs, not every such curve was filed as active; the % refers to the signal ratio). In outline: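 Read-out: beta-lactamase FRET fluorescence. Cell line: ER-beta-UAS-bla HEK293T in 2% charcoal-stripped FBS. Exposure: 16 hr at 37C. Substrate step: 2 h at room temperature.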

Where “and” joins values, the source holds several entries; their conditions need not be identical. Identical values can stand only once. Values without a mark were called inactive. Results filed as inconclusive are left out. Calls of active or inactive are those of the source. Unless noted, calls follow the shape of the dose curve; as a rule, active = well fitted curve in the direction sought with a large enough effect in the repeat runs; inconclusive = weak or mixed curves; inactive = no such curve, though single readings can be large; an effect the other way counts as inactive or inconclusive.
% is scaled to controls: 0 for no effect and ±100 for the full control effect.

Sequence of Estrogen receptor beta (Homo sapiens) (Q92731 whole entry, looked up): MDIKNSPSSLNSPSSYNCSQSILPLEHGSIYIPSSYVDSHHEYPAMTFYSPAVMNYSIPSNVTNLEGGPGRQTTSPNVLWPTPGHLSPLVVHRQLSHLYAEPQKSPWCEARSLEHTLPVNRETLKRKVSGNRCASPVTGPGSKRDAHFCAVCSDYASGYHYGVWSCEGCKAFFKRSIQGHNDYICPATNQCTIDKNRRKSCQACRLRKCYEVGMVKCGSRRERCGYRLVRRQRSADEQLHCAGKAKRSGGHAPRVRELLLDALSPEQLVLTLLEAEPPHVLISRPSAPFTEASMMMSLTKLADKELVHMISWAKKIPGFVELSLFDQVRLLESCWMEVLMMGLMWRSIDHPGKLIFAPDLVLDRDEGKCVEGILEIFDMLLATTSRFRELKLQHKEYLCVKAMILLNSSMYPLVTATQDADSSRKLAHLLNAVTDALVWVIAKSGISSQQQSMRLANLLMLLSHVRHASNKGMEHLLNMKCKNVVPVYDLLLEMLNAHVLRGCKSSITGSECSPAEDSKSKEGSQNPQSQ
Sequence of Estrogen receptor (Homo sapiens) (P03372 whole entry, looked up): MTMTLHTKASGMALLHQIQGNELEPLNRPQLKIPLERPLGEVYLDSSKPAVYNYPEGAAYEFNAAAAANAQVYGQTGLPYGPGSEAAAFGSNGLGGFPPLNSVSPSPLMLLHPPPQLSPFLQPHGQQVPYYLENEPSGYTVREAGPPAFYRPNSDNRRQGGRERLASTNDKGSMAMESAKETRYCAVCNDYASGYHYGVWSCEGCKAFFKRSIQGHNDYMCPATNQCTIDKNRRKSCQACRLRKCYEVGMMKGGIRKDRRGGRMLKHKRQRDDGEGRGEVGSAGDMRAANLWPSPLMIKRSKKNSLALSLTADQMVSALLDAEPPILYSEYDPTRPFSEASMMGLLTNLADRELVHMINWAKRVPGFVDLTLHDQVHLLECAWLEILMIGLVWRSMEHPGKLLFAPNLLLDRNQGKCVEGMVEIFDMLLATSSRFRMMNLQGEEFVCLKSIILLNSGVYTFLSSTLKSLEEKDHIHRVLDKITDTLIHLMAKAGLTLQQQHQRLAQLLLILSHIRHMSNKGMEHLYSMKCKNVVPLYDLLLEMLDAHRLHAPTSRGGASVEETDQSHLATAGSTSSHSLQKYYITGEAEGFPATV
Sequence of Androgen receptor (Homo sapiens) (P10275 whole entry, looked up): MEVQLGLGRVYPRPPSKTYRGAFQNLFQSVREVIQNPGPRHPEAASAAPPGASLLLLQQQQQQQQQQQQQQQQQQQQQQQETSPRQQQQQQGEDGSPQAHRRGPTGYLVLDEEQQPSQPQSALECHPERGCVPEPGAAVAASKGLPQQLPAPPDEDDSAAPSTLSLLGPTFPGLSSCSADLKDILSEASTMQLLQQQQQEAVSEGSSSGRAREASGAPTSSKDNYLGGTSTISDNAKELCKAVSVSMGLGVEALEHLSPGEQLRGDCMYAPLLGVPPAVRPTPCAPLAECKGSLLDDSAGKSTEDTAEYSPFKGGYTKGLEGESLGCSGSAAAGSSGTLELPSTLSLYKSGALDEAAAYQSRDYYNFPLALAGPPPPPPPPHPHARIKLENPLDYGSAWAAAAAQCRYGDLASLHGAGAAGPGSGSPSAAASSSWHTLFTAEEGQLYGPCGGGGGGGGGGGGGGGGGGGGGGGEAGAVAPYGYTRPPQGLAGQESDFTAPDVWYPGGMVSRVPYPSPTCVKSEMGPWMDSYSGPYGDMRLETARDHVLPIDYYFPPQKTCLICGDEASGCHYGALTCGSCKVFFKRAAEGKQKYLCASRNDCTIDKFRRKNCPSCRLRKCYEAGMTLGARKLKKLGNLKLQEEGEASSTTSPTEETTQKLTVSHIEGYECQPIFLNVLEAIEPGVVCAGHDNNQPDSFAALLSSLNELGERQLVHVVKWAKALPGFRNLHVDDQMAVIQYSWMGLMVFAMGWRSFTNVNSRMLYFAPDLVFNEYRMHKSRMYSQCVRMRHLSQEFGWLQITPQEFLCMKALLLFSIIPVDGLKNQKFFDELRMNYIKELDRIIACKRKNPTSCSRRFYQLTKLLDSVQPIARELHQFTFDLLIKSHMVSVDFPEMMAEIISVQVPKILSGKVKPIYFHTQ

For `CO[Si](CCCNCCNCCN)(OC)OC`, the Potency result in [1], in assay [2], in assay [3], in assay [4], in assay [5] and in [6] was “inactive” throughout. The Potency entry in assay [7] and in assay [8] was “inactive” each time.

On to `Clc1ccc(C(Cn2ccnc2)OCc2c(Cl)cccc2Cl)c(Cl)c1` (centres undefined), for which, in [1], the Potency is 8.41 µM (active). Further, the Potency entry in assay [2], in assay [9], in [3], in [4], in [6] and in [7] was “inactive” in each case.

With `NC(=O)C(=O)N/N=C/c1ccc([N+](=O)[O-])o1`, the Potency entry in [1], in [2], in assay [9], in assay [3], in [4] and in [5] was “inactive” throughout. The Potency entry in assay [6], in assay [7] and in assay [10] was “inactive” in each case.

Turning to `Cc1ccc(O)cn1`, the Potency entry in [1], in assay [2], in assay [3], in [4], in assay [5] and in assay [6] was “inactive” in each case. In [7], the Potency entry is “inactive”.

Consider `CCCCCCCCCCCCCCCCCO`, for which the activity, negative = inhibition in assay [1] was -1.74% [at 19 µM]. Also, the activity change, negative = inhibition is 0.173% [at 19 µM] in assay [2], -0.454% [at 19 µM] in assay [3] and -1.47% [at 19 µM] in [8]. In addition, the activity change, negative = cytotoxicity in assay [4] is 1.77% [at 19 µM]. Also, the viability change, negative = cytotoxic in [5] was -3.91% [at 19 µM]; in [6] it was 5.3% [at 19 µM]. For the same compound, the activity change in assay [7] was -2.43% [at 18.9 µM, stronger effect = higher value].

Turning to `CCO[Si](C)(C)OCC`, the Potency entry in assay [1], in assay [2], in assay [3], in assay [4], in assay [5] and in assay [6] was “inactive” throughout. In addition, the Potency entry in assay [7] and in [8] was “inactive” each time.

Regarding `CC(C)=CCCC(C)O` (centres undefined), the Potency entry in assay [1], in [2], in assay [3], in assay [4], in [5] and in assay [6] was “inactive” in each case. Also, the Potency entry in assay [7], in assay [8] and in assay [10] was “inactive” each time.

In the case of `C[C@@H]1CC[C@H]2C(C)(C)[C@H]3C[C@@]12CC[C@@]3(C)O`, the Potency result in [1], in assay [2], in assay [3], in assay [4], in assay [5] and in [6] was “inactive” in each case. Besides, the Potency result in assay [7], in assay [8] and in [10] was “inactive” each time.

As for `CC(C)(C)c1n[nH]c(=O)n(N)c1=O`, the Potency entry in assay [1], in assay [2], in assay [3], in [4], in [5] and in assay [6] was “inactive” throughout. For the same compound, the Potency entry in assay [7], in assay [8] and in assay [10] was “inactive” throughout.

Consider `CCCCN(C)C`, for which the Potency entry in [1], in assay [2], in assay [3], in assay [4], in assay [5] and in [6] was “inactive” throughout. In addition, the Potency result in [7] and in assay [8] was “inactive” each time.

As for `CC1=C(/C=C/C(C)=C/C=C/C(C)=C/C(=O)Nc2ccc(O)cc2)C(C)(C)CCC1`, the Potency in assay [1] is 55.9 µM (active) and 18.8 µM (active); in assay [2] it was 28 µM (active) and 13.3 µM (active); in assay [5], 31.4 µM (active) and 21.1 µM (active); in assay [6], 28 µM (active) and 21.1 µM (active); in [8], 14 µM (active) and 11.9 µM (active). The Potency entry in [9], in [3], in [4] and in assay [7] was “inactive” in each case.

Consider `C[Si](C)O[Si](C)C`, for which the Potency entry in assay [1], in [2], in assay [3], in assay [4], in assay [5] and in assay [6] was “inactive” throughout. The Potency entry in assay [7], in assay [8] and in [10] was “inactive” each time.

On to `CCC(C)(C)c1cc(O)c(C(C)(C)CC)cc1O`, for which the Potency is 17.2 µM (active) in assay [1], 68.6 µM (active) in [2] and 6.86 µM (active) in [8]. The Potency result in assay [3], in assay [4], in [5], in [6], in [7] and in assay [10] was “inactive” each time.

As for `Cc1oc(-c2ccccc2)nc1CCOc1ccc(C[C@H](Nc2ccccc2C(=O)c2ccccc2)C(=O)O)cc1`, the Potency result in [1], in assay [2], in assay [3] and in assay [7] was “inactive” each time. The Potency in [6] was 48.6 µM (active).

As to `CCCN(CCc1cccs1)[C@H]1CCc2c(O)cccc2C1`, in assay [1], the Potency was 26.6 µM (active). In addition, the Potency result in assay [9], in assay [3], in assay [4], in [5], in assay [6] and in assay [7] was “inactive” each time.

Turning to `Oc1ccc(-c2ccccc2)c(Cl)c1`, in assay [1], the Potency was 1.93 µM (active). In addition, the Potency entry in [2], in assay [3], in assay [4], in [7] and in assay [8] was “inactive” each time.

In the case of `CC(C)(C)c1cc(CCC(=O)NCCCCCCNC(=O)CCc2cc(C(C)(C)C)c(O)c(C(C)(C)C)c2)cc(C(C)(C)C)c1O`, the Potency entry in assay [1], in [2], in assay [3], in assay [4], in assay [5] and in assay [6] was “inactive” in each case. The Potency result in assay [7], in [8] and in assay [10] was “inactive” throughout.

In the case of `CCOC(OCC)C(=O)c1ccccc1`, the Potency result in assay [1], in assay [2], in assay [3], in assay [4], in [5] and in assay [6] was “inactive” in each case. The Potency entry in assay [7], in assay [8] and in assay [10] was “inactive” each time.

As for `C=CC(=O)OCCN(CC)CC`, the Potency result in [1], in assay [2], in [3], in [4], in [6] and in assay [7] was “inactive” each time. Also, the Potency entry in assay [8] and in assay [10] was “inactive” throughout.

In the case of `O=S(=O)(O)c1cc(S(=O)(=O)O)c2ccc3c(S(=O)(=O)O)cc(S(=O)(=O)O)c4ccc1c2c43`, the activity, negative = inhibition in assay [1] is 1.23% [at 19 µM]. Also, the results for the activity change, negative = inhibition in [2], in assay [3] and in [8] were 0.118% [at 19 µM], 4.2% [at 19 µM] and 2.19% [at 19 µM], respectively. Also, the activity change, negative = cytotoxicity in assay [4] was 1.04% [at 19 µM]. For the same compound, the viability change, negative = cytotoxic in assay [5] was 1.66% [at 19 µM]; in [6] it was 0.116% [at 19 µM]. Moreover, in assay [7], the activity change is -2.01% [at 18.9 µM, stronger effect = higher value]. Further, in assay [10], the activation was -3.15% [at 19 µM].

`CC(C)CCOCCC(C)C`: the Potency result in assay [1], in [2], in assay [3], in assay [4], in assay [6] and in assay [7] was “inactive” throughout. In addition, the Potency result in [8] and in [10] was “inactive” in each case.

Consider `Cc1cccc(N(C)C)c1`, for which the Potency result in [1], in assay [2], in assay [3], in assay [4], in assay [6] and in assay [7] was “inactive” in each case. Moreover, in assay [8], the Potency entry was “inactive”.

Regarding `Cc1cnccn1`, the Potency entry in assay [1], in assay [2], in assay [3], in [4], in [5] and in assay [6] was “inactive” each time. For the same compound, the Potency result in assay [7], in assay [8] and in [10] was “inactive” throughout.

For `C=CC(C)(CCC=C(C)C)OC(=O)/C=C/c1ccccc1` (centres undefined), the Potency result in assay [1], in assay [2], in [3], in [4], in [5] and in [6] was “inactive” throughout. The Potency result in assay [7] and in assay [10] was “inactive” throughout.
